Laboratory results from PubChem BioAssay (NCI).
The panel holds about 83,000 compounds, 20% with a hit somewhere; the sample as a whole holds those more often.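 Compound tested at a single concentration for 48 hours in 96-well plates; a percent growth value below 10 was scored as active.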 The source made the active and inactive calls.

Columns and labels:
Assay in all cases: NCI-60 one-dose screen, 48 h (100 = growth as untreated, 0 = no growth, -100 = all killed)
Conditions in all cases: 10 µM unless noted
NCI-H23 lung = system: NCI-H23 lung
NCI-H226 lung = system: NCI-H226 lung
NCI-H322M lung = system: NCI-H322M lung
HOP-62 NSCLC = system: HOP-62 NSCLC
NCI-H460 lung = system: NCI-H460 lung
HOP-92 NSCLC = system: HOP-92 NSCLC
NCI-H522 lung = system: NCI-H522 lung
A549/ATCC NSCLC = system: A549/ATCC NSCLC
786-0 renal = system: 786-0 renal
COLO 205 colon = system: COLO 205 colon

Measured: growth

Cn1cc(-c2csc(-c3c[nH]c4ccc(F)cc34)n2)c2ccnc(Cl)c21
inactive: NCI-H23 lung 64.2% | NCI-H226 lung 62.1% | NCI-H322M lung 80.6% | HOP-62 NSCLC 98.2% | NCI-H460 lung 36.7% | HOP-92 NSCLC 71.5% | NCI-H522 lung 79.4% | A549/ATCC NSCLC 64.3% | 786-0 renal 57.6% | COLO 205 colon 52.2%

CCN1C2CCC1/C(=C\c1ccc(F)cc1)C(=O)/C2=C/c1ccc(F)cc1
inactive: NCI-H23 lung 29.2% | NCI-H226 lung 51.6% | NCI-H322M lung 42.9% | HOP-62 NSCLC 46% | NCI-H460 lung 46.4% | HOP-92 NSCLC 38.1% | NCI-H522 lung 36.7% | A549/ATCC NSCLC 52.6% | 786-0 renal 42.5% | COLO 205 colon 20.7%

CCOC(=O)C#Cc1c(C(=O)OCC)nnn1Cc1ccc(C(F)(F)F)cc1
active: NCI-H522 lung -15.1%
inactive: NCI-H23 lung 97.9% | NCI-H226 lung 71.9% | NCI-H322M lung 93.4% | HOP-62 NSCLC 103% | NCI-H460 lung 95.8% | HOP-92 NSCLC 65.5% | A549/ATCC NSCLC 95.8% | 786-0 renal 43.6% | COLO 205 colon 17.2%

CCCC(CC)(C(=O)Nc1ccc2nc(C)cc(N)c2c1)C(=O)Nc1ccc2nc(C)cc(N)c2c1
inactive: NCI-H23 lung 94.1% | NCI-H226 lung 97.8% | NCI-H322M lung 108% | HOP-62 NSCLC 107% | NCI-H460 lung 106% | HOP-92 NSCLC 117% | NCI-H522 lung 92% | A549/ATCC NSCLC 98.3% | 786-0 renal 103% | COLO 205 colon 114%

Cn1cc(-c2ccc(-c3cn(C)c4ccc(Cl)cc34)[nH]2)c2cc(Cl)ccc21
inactive: NCI-H23 lung 10.9% | NCI-H322M lung 41.4% | 786-0 renal 41%
active: NCI-H226 lung 6.47% | HOP-62 NSCLC 9.58% | NCI-H460 lung -60.2% | HOP-92 NSCLC -36% | NCI-H522 lung -33.8% | A549/ATCC NSCLC -48.3% | COLO 205 colon -91.5%

O=C(O)/C=C/C(=O)Nc1cccc(Cn2nnc3cc(Cl)c(Cl)cc32)c1
inactive: NCI-H23 lung 97.3% | NCI-H226 lung 89.8% | NCI-H322M lung 101% | HOP-62 NSCLC 98.4% | NCI-H460 lung 105% | HOP-92 NSCLC 97.5% | NCI-H522 lung 96.2% | A549/ATCC NSCLC 102% | 786-0 renal 99.7% | COLO 205 colon 112%

CCCCCN(CCCCC)CC(O)c1cc(C)c2ccc3cc(C(C)C)ccc3c2c1 (stereo not given)
inactive: NCI-H226 lung 78.9% | NCI-H322M lung 76.7% | HOP-62 NSCLC 20%
active: NCI-H23 lung -52.1% | NCI-H460 lung 6.03% | HOP-92 NSCLC -43.6% | NCI-H522 lung -62.4% | A549/ATCC NSCLC 3.86% | 786-0 renal -80.5% | COLO 205 colon -14.9%

N#C/C(=C\c1ccc([N+](=O)[O-])cc1)n1nnc2cc(F)c(F)cc21
inactive: NCI-H23 lung 34.6% | NCI-H322M lung 72.5% | HOP-62 NSCLC 63.9% | NCI-H460 lung 11.7% | NCI-H522 lung 36.9% | A549/ATCC NSCLC 64.5% | COLO 205 colon 19.9%
active: NCI-H226 lung -1.27% | HOP-92 NSCLC 9.03% | 786-0 renal -58.4%

Cc1c2ccncc2c(C)c2c1c1cc(CO)ccc1n2C
active: NCI-H23 lung 6.65% | NCI-H226 lung -49.2% | NCI-H322M lung 3.23% | HOP-62 NSCLC -19.6% | NCI-H460 lung -35.4% | HOP-92 NSCLC -5.78% | A549/ATCC NSCLC 2.79% | 786-0 renal 1.95% | COLO 205 colon -39%
inactive: NCI-H522 lung 21.1%
